# This is a sample that favours compounds with a hit; in the whole collection about 1.6% have one here.
# VCAM1 TNFa inh: inhibitors of TNFa-induced VCAM1 expression, primary screen, imaging, HUVEC, TNFa stimulus, immunofluorescence; HUVEC TNFa-induced VCAM-1 immunofluorescence, high-content imaging; inhibition, % at 2 µM; actives 0.48% (n = 95,000);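 active = inhibition above the batch mean plus 3 SD, with images confirmed as a hit by eye, cut at about 37% in these data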;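 note: 0% = TNF-stimulated DMSO wells and 100% = unstimulated control wells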
# E-sel TNF inh: E-selectin induction blockers in HUVEC – imaging, immunofluorescence, high content, primary screen. inhibition, % at 2 µM. AID 1246, 2008. actives 0.71% (n = 120,000). HUVEC TNFa-induced E-selectin immunofluorescence;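 active = inhibition above the batch mean plus 3 SD, and confirmed as a hit on visual image review, cut at about 43% in these data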;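 note: 0% = TNF-stimulated DMSO wells and 100% = unstimulated control wells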
# HUVEC tox TNFa: cytotoxicity in TNFa-stimulated HUVEC, primary screen, cytotoxicity control for VCAM1 expression modulator project, imaging, Hoechst nuclei count | AID 848, 2007 | HUVEC TNFalpha-stimulated, Hoechst cell count | cell count reduction, % at 2 µM | actives 0.17% (n = 93,000);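 active = cell count reduction exceeding the screen mean by over 5 SD, scaled to untreated wells per plate, cut at about 78% in these data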;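 note: cells counted after 24 h of TNF alpha exposure following the 1 h pretreatment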
# Phagocyt inh: inhibitors of macrophage phagocytosis, primary screen, imaging, J774A.1 cells, IgG beads; J774A.1 macrophage IgG-bead phagocytosis; inhibition, % at 5 µM; actives 0.07% (n = 110,000);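 active = inhibition above the mean of the plate negative controls plus 5 SD, cut at about 13% in these data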;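 note: phagocytic index as fraction of beads internalized from green versus red external bead signal; plate controls were DMSO negative control for no effect and cytochalasin-D positive control for full effect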
# INS promoter inh: inhibitors of insulin promoter-driven GFP, primary screen, imaging, TRM-6 cells (human fetal islet line), eGFP reporter, cell count; reporter expression induced with tamoxifen; inhibition, % at 2 µM; actives 0.9% (n = 130,000); AID 1273, 2008;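 active = inhibition above the mean plus 3 SD, with well images judged a real hit on visual review, cut at about 60% in these data, passing the limit was not always enough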
# cytoskel mod: modifiers of F-actin cytoskeleton organization, primary screen, imaging, HUVEC, phalloidin staining, high-content imaging; HUVEC TNFa F-actin phalloidin imaging; inhibition, % at 2 µM; actives 0.18% (n = 91,000); AID 836, 2007;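 active = inhibition above the batch mean plus 3 SD and confirmed as a hit by visual image inspection, cut at about 30% in these data, passing the limit was not always enough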
# * marks the source's active call; other numbers are inactive results; · = no result given.
SMILES,VCAM1 TNFa inh,E-sel TNF inh,HUVEC tox TNFa,Phagocyt inh,INS promoter inh,cytoskel mod
CCOC(=O)C1=C(C)OC(N)=C(C#N)C1c1ccc(C)s1 (centres undefined),·,·,·,·,23,·
COc1c(Cl)cc(Cl)cc1C(=O)Nc1ccc(NC(C)=O)cc1,·,64*,·,·,33,·
Cc1ccc(C(=O)C2=C(O)C(=O)N(c3ncccn3)C2c2ccc(Cl)cc2)o1 (centres undefined),10,6,-8,·,80*,13
CCCC(=O)n1nc(-c2ccc(Cl)cc2)nc1SC,2,-10,20,-2,75*,-32
C/C(N)=C(/C#N)C(=O)COC(=O)Cc1coc2ccc3ccccc3c12,·,-1,·,·,-27,·
Cc1c(CCO)c(=O)n(-c2ccccc2)n1S(=O)(=O)c1ccc(Cl)cc1,13,8,-43,·,-18,31*
O=C(Cc1c(Sc2ccccc2)c2ccccc2n1Cc1ccccc1)NCCO,·,0,·,-5,-25,·
O=C(COC(=O)c1cc(-c2cccc(Br)c2)nc2ccccc12)NCC1CCCO1 (centres undefined),·,-44,·,·,·,·
Cc1cc(C)n(-c2cc(N3CCN(C(=O)c4ccccc4C)CC3)ccc2[N+](=O)[O-])n1,11,3,-25,·,-22,24
Cc1ccc(OCCn2c(=O)oc3ccc(C)cc32)cc1,·,·,·,·,-13,·
Cc1nc2sc(C(c3ccc(Cl)cc3)N3CC(C)OC(C)C3)c(O)n2n1 (centres undefined),36*,10,37,-4,·,27
Cc1nc2sc(-c3ccccc3)nn2c(=O)c1Br,·,2,·,·,50,·
O=C1C=C(NCCOC23CC4CC(CC(C4)C2)C3)C2(CCCCC2)O1,·,-6,·,·,13,·
Cc1nc2scc(-c3ccccc3)c2c(=O)n1N=C1C=CC(=O)C=C1,·,88*,·,·,-344,·
Cn1c(CSc2nc3ccccc3n2C)nc2ccccc21,-4,-17,8,8,-15,-19
CC(/C=N/NC(=O)Cc1cccn1C)=C\c1ccccc1,·,30,·,-2,75*,·
Cc1nn(C(=O)c2ccco2)c(C)c1Sc1ccc(Cl)cc1,·,·,·,-12,·,·
CCOC(=O)CN/C=C(\C#N)c1ccccc1,·,·,·,-5,·,·
COc1ccc(CCN(C)c2ccc(S(=O)(=O)N3CCCC3)cn2)cc1OC,·,76*,·,·,·,·
CC(C)Oc1ccc(C(=O)NC2(C(F)(F)F)NC(=O)N(CCCc3ccccc3)C2=O)cc1 (centres undefined),·,25,·,·,29,·
O=C(N/N=C/C(Br)=C\c1ccccc1)c1n[nH]c2c1CCC2,91*,57,69,0,-39,-10
COc1ccc2c(c1)-c1c(ssc1=S)C(C)(C)N2C(=O)CSC1=NCCS1,-3,-5,-6,-1,60,-2
O=[N+]([O-])c1cccc(/C=N/n2c(COc3ccccc3)n[nH]c2=S)c1,-8,12,-35,·,-11,-10
O=C(N/N=C\c1ccc(CNS(=O)(=O)c2ccc(Cl)cc2)o1)C(=O)Nc1ccc(Oc2ccccc2)cc1,·,92*,·,-7,·,·
O=C(COC(=O)CCSc1ccc(Cl)cc1)NCc1ccccc1Cl,·,3,·,-3,67*,·
SMILES,VCAM1 TNFa inh,E-sel TNF inh,HUVEC tox TNFa,Phagocyt inh,INS promoter inh,cytoskel mod
Nc1ncc(Br)cc1N=Cc1ccccc1,·,·,·,3,76*,·
CCOC(=O)n1cc(-c2cnc(CNC(=O)C(C)(c3ccccc3)c3ccccc3)o2)c2ccccc21,·,-26,·,·,45,·
Cc1ccc(OCC(=O)Nc2ccc(CN3CCCCC3)cc2)c(C)c1,·,-19,·,·,·,·
c1ccc2c(c1)[nH]c1c(N3CCSCC3)ncnc12,·,·,·,·,94*,·
N#CCCn1cc(/C=C(\C#N)c2nc3ccccc3s2)c(-c2ccc(F)cc2)n1,2,8,-4,0,74*,-7
O=C(COc1ccc([N+](=O)[O-])cc1Cl)NCCc1ccccc1,·,88*,·,4,-72,·
CCOc1ccc(S(=O)(=O)Nc2cc(OC)ccc2OC)cc1,59*,·,67,1,-49,3
O=C(c1cccs1)N(C(=O)c1cccs1)c1ccc(Br)cn1,16,45*,-11,0,29,-1
Cc1nn(S(=O)(=O)c2cccs2)c(C)c1Sc1ccc([N+](=O)[O-])cc1,6,-76,-50,-3,-54,1
OCCSc1nnc(Nc2ccccc2)s1,29,·,78*,1,·,-35
C(=C1/CCCC2=C1Nc1ncnn1C2c1ccccc1)/c1ccccc1 (centres undefined),-9,29,2,6,73*,1
N=C1/C(=C/c2cccn2Cc2ccc(Cl)cc2)C(=O)N=C2SC=CN12,·,·,·,-2,-57,·
O=C(CN1CCN(c2ccccc2)CC1)Nc1ccccc1Cl,·,·,·,·,-11,·
Cc1n[nH]c(=O)nc1NCc1ccccc1,89*,·,77,-1,-21,-6
CCOC(=O)c1ccc(NC(=O)CNC(=O)C23CC4CC(CC(C4)C2)C3)cc1,-13,-3,16,·,-24,12
COC(=O)C1C(O)=C(C=NC2CCCCC2)C(=O)CC1(C)C (centres undefined),-1,-10,-13,0,50,·
CC(C)c1cccc(C(C)C)c1NC(=O)COC(=O)C1=COCCO1,·,-14,·,·,·,·
CC1(C)CC(=O)c2cc(OCC(=O)NCCCN3CCN(c4ccc(F)cc4)CC3)ccc2O1,-3,·,-25,-1,-81,48*
CCc1ccc(N2CC(C(=O)Nc3cccnc3)CC2=O)cc1 (centres undefined),3,63*,-9,-1,-3,-10
Cc1cc(S(=O)(=O)N2CCCC2)ccc1OCC(=O)N1CCOCC1,·,6,·,-1,78*,·
O=C1CN=C(Nc2ccccc2Cl)N1Cc1ccc2c(c1)OCO2,16,9,3,·,13,-10
O=C1OC(C(=O)Nc2ccccc2)Cc2ccccc21 (centres undefined),·,9,·,·,-78,·
COc1ccc(-c2ccccc2)cc1NCc1ccc(OC)c(OC)c1,·,-8,·,-12,53,·
O=C(c1ccc([N+](=O)[O-])c(CS(=O)(=O)c2ccc(Cl)cc2)c1)N1CCCC1,·,·,·,·,-36,·
CC1Oc2ccccc2C=C1/C=C1/SC(N2CCOCC2)=NC1=O (centres undefined),52*,0,13,·,13,-9
CCOC(=O)c1sc(NC(=O)CSc2nc3c(c(=O)n2-c2ccc(F)cc2)SCC3)c(C(=O)OCC)c1C,·,-7,·,·,-12,·
O=C(CN1CCN(c2nc(-c3ccc(F)cc3)cs2)CC1)Nc1ccc2c(c1)OCO2,88*,·,13,-1,·,1
CCNCc1nc2cc(Cl)ccc2c(=O)[nH]1,·,-46,·,·,0,·
O=C(OC[C@@H]1CCCN2CCCC[C@H]12)c1cc2ccccc2oc1=O,·,1,·,-2,-36,·

# Bioassay records from PubChem.
